rTrxR1 inhibitor: blocks rat thioredoxin reductase 1; recombinant rTrxR1, NADPH fluorescence consumption, selenite substrate; Potency, µM (titrated, usually from 114 µM), inactives show at the highest dose activity change, negative = inhibition, most hits filed as inhibitors; AID 588453; 390,000 tested, 1% active; further: on the % scale 0 is the no-effect control and ±100 the full control effect; nearly all actives have a fitted effect of over 65% in size
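Rat TrxR1 (90 nM in the dispensed reagent) was pre-reduced with 400 uM NADPH for 5 min at room temperature, then incubated with compound for 15 min. After 400 uM selenite was added, NADPH fluorescence (Ex 340/Em 450 nm) was followed for 8 min.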
TrxR1 substrate: is turned over as a substrate by rat TrxR1; 390,000 tested, 0.01% active; Potency, µM (titrated, usually from 114 µM), for the others: top-dose activity change, negative = substrate turnover; purified TrxR1 substrate turnover, NADPH consumption readout; AID 588456; O89049; further: on the % scale 0 is the no-effect control and ±100 the full control effect; nearly all actives have a fitted effect of over 50% in size
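Rat TrxR1, dispensed at 90 nM, was prereduced with 400 uM NADPH (final) for 5 min at ~22 deg C, then incubated with compound 15 min before 400 uM selenite. A first-read NADPH fluorescence drop versus no-compound background flagged substrates.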
Nrf2 block: inhibitors of Nrf2 signaling | 360,000 tested, 2.1% active | A549 ARE-Fluc reporter, luciferase luminescence, 18-24 h | AID 504444 | Potency, µM (series often up to 46 µM), for the others: at the highest dose activity change, negative = inhibition, hits mostly inhibitors; further: on the % scale 0 is the no-effect control and ±100 the full control effect; nearly all actives have a fitted effect of over 60% in size
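A549 ARE_Fluc cells, 5000/well, 5% FBS OPTI-MEM; compounds in dose-response, 18-24 h at 37 °C/5% CO2; CellTiter-Fluor viability read (Ex 405/Em 525), then BugLite luciferase luminescence = Nrf2 activity.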
A549 tox: kills or reduces viability of A549 cells in Nrf2 counter-screen; A549 ARE-Fluc cells, CellTiter-Fluor viability, 18-24 h; Potency, µM (doses to about 46 µM), without a hit: at the top dose activity change, negative = cytotoxicity, most hits filed as inhibitors; 390,000 tested, 0.16% active; further: on the % scale 0 is the no-effect control and ±100 the full control effect
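Cytotoxicity counterscreen: CellTiter-Fluor fluorescence was measured in A549 ARE_Fluc cells after 18-24 h of compound exposure in a concentration series. The subsequent BugLite luminescent read reports ARE-luciferase activity.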
mIDH1 inhibitor: human IDH1 R132H inhibition | O75874 | IDH1-R132H enzyme, NADPH consumption, diaphorase/resazurin fluorescence | Potency, µM (doses to about 76.6 µM), for inactives: top-dose activity change, negative = inhibition, hits mostly inhibitors | 390,000 tested, 0.093% active | AID 602179; further: on the % scale 0 is the no-effect control and ±100 the full control effect; nearly all actives have a fitted effect of over 65% in size
Target sequence (O75874 whole entry R132H, stated change not applied): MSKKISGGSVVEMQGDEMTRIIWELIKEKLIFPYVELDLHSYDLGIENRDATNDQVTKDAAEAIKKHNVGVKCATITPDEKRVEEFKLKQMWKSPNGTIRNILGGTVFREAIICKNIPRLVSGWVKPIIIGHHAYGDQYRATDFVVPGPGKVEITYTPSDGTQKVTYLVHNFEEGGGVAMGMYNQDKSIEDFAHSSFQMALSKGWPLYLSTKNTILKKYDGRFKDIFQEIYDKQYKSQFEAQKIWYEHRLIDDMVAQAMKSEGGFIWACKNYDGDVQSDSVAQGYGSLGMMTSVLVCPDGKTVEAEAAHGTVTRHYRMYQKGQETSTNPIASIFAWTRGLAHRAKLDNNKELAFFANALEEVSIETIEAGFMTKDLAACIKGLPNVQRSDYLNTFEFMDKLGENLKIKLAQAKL
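IDH1-R132H (0.5 ug/mL dispensed) in pH 7.5 Tris buffer was preincubated 30 min with compound, then given a substrate mix of 0.016 mM NADPH and 2 mM alpha-KG for 80 min at room temperature; remaining NADPH was read by diaphorase/resazurin fluorescence.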
Mito fusion yeast: inhibitors of mitochondrial division or activators of mitochondrial fusion. S. cerevisiae fusion-defective mutant growth rescue, CellTiterGlo 48 h. Potency, µM (highest dose often 46.1 µM), for inactives: at the highest dose growth rescue (activation), actives largely listed as activators. 320,000 tested, 0.23% active; further: % of control where 0% means no effect; nearly all actives have a fitted effect of over 45% in size
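Read-out: ATP-based luminescence (CellTiterGlo, 10 min ambient) reporting growth of fusion-defective ts yeast after 48 hours at 37C on glycerol/ethanol YPEG medium in the presence of compound.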
Numbers without * were called inactive; ? = inconclusive; . = not tested or not shown; [ ] = remark or other dose. Only some compounds are listed: those with a hit (about 3.1% of all), similar ones and a draw of the others. The call rests on the fitted dose curve; in most records, active means well fitted curve in the direction sought with a large enough effect; inconclusive means small, poorly fitted or top-dose-only effect, or another doubt; inactive means no such curve, though single readings can be large; an effect the other way counts as inactive or inconclusive. Potency means the concentration at half of the fitted maximal effect.

SMILES	rTrxR1 inhibitor	TrxR1 substrate	Nrf2 block	A549 tox	mIDH1 inhibitor	Mito fusion yeast
CN(c1ccccc1)S(=O)(=O)c1cccc(NC(=O)CSc2nncs2)c1	7.1%	-1.3%	20.6µM*	-7.8%	2.5%	0.2%
Cn1nc(-c2ccc(Cl)cc2)nc2c(=O)n(C)c(=O)nc1-2	?	17.8µM*	-123.6%	8.2µM*	.	-37.0%
COC(=O)c1ccccc1NC(=S)NC(=O)c1ccccc1C	11.2µM*	5.8%	-17.4%	-3.3%	2.5%	-2.0%
COc1ccc(CN2CC[C@H]3C=CC[C@@H](C(=O)Nc4ccccc4)[C@H]3C2=O)cc1OC	2.5%	-0.3%	.	.	.	.
O=C(O)c1cc(N(Cc2ccccc2O)Cc2ccccc2O)ccc1O	39.8µM*	1.2%	-8.1%	-6.0%	.	.
CCOc1cc(/C=C2\C(=O)ON=C2c2ccccc2)ccc1OC	17.8µM*	1.1%	1.1%	-0.5%	-16.4%	-1.8%
Cc1ccc(Cl)cc1NC(=O)c1ccc(Cn2cc(Cl)cn2)cc1	-2.4%	-5.0%	?	1.3%	0.3%	20µM*
O=C(Cn1cnc2nc3c(cc2c1=O)CCCC3)Nc1ccc(F)cc1Cl	-0.6%[57.1 µM]	-3.4%[57.1 µM]	.	1.2%	-4.8%	.
CCc1ccccc1NC(=O)CN1C(=O)c2cccnc2Oc2ccc(Cl)cc21	-6.9%	-11.8%	-5.1%	7.8%	-17.3%	.
CCN(CC)c1ccc2cc(C(C)=O)c(=O)oc2c1	-35.1%	-22.0%	?	?	0.9%	2.9%
O=S(=O)(c1cccc(O)c1)N1CCN(S(=O)(=O)c2c(F)cccc2F)CC1	.	.	3.4%	-0.8%	.	.
CCCS(=O)(=O)c1c(S(=O)(=O)CCC)c2c(C)cccn2c1C(=O)OC	25.1µM*	14.4%	8.7%	11.9%	6.2%	3.4%
Cc1ccc(CNC(=O)c2cnn(-c3cccc(C)c3)c2C2CCN(C(=O)OC(C)(C)C)CC2)cc1	15.8%	-6.7%	18.4µM*	-27.2%	-12.7%	.
Cc1ccc(NC(=O)c2cc(N3C(=O)C=CC3=O)ccc2Cl)cc1C	3.16µM*	-2.5%	11.8%	-0.3%	6.0%	2.2%
CCc1cccc(NC(=O)Cn2c(=O)n(CC3CCC(C(=O)NC)CC3)c(=O)c3sccc32)c1 (stereo unspecified)	12.8%[57.1 µM]	2.8%[57.1 µM]	?	-2.9%	28.2%	.
O=C(Nc1nc(-c2ccccn2)cs1)c1ccccc1-n1cnnn1	-22.3%	-11.8%	5.8µM*	-18.7%	-0.5%	0.1%
Clc1ccc(-c2nc3ccccn3c2Nc2ccc3c(c2)OCCO3)s1	?	1.6%	?	6.7%	-21.9%	.
CCCCn1c(SCC(=O)Nc2sc3c(c2C(N)=O)CCC3)nnc1-c1ccccc1	35.5µM*	11.1%[57.1 µM]	-22.0%	-1.2%	0.4%	.
CCCCCCC(=O)N(O)C1CC(=O)N(c2ccc(Br)cc2)C1=O (stereo unspecified)	22.4µM*	-3.4%	?	-3.4%	6.0%	0.2%
CCC(=O)Nc1cccc(NC(=S)NC(=O)c2ccc(C)cc2)c1	?	0.1%	?	0.0%	-1.3%	-5.2%
CN(C)c1ccc(CNC(=O)CN2C(=O)CCn3nc(-c4cn(C)c5ccccc45)cc32)cc1	14.2%[57.1 µM]	-2.3%[57.1 µM]	.	-0.8%	-6.2%	.
Cc1oc(=O)c(NC(=O)c2ccc(Cl)cc2)cc1C(=O)c1ccccc1	?	5.0%	-28.9%	-14.2%	-3.7%	-3.1%
CC(=O)Nc1ccc(NC(=O)C(C)c2cccc(C(=O)c3ccccc3)c2)cc1 (stereo unspecified)	-10.4%[57.1 µM]	-0.8%[57.1 µM]	-0.8%	-1.0%	-3.2%	-2.6%
CCOC(=O)c1cc(OC(=O)c2cccs2)n(-c2ccccc2)n1	22.4µM*	3.9%	-23.4%	-1.0%	1.0%	-6.7%
CCCSc1nnc2c(n1)OC(CC)N(C(C)=O)c1ccccc1-2 (stereo unspecified)	-1.5%	-4.2%	-8.9%	1.0%	-6.1%	.
SMILES	rTrxR1 inhibitor	TrxR1 substrate	Nrf2 block	A549 tox	mIDH1 inhibitor	Mito fusion yeast
Cc1nc(-c2ccc(F)cc2)c(CC(=O)Nc2ccc(C)c(S(=O)(=O)N3CCOCC3)c2)s1	8.7%	-1.8%	18.4µM*	-5.6%	-7.1%	3.2%
N#Cc1nc(-c2ccc(OCc3ccccc3Cl)cc2)oc1N1CCCCCC1	20.1%	40.2%	-11.3%	-0.5%	.	.
O=C(COC(=O)c1ccc([N+](=O)[O-])o1)NCc1ccc(F)cc1	?	-4.6%	-17.9%	-17.4%	-5.1%	.
CCOc1cc(C2Nc3cccc4cccc(c34)N2)ccc1O	25.1µM*	3.1%	-16.0%	-17.0%	14.3%	-3.1%
CCc1nc2cccnc2n1-c1ccc(CC(=O)O)cc1	5.8%[57.1 µM]	13.8%[57.1 µM]	-11.6%	3.4%	1.8%	4.7%
O=C(COc1ccccc1)Nc1ccccc1C(=O)OCc1cc(=O)n2nc(C3CC3)sc2n1	18.4%[57.1 µM]	2.7%[57.1 µM]	.	0.6%	6.4%	.
COc1cccc(Nc2nnc(-c3cc4ccc(O)cc4oc3=O)s2)c1	25.6%[57.1 µM]	21.1%[57.1 µM]	.	?	.	.
NC1=C(Br)C(=O)c2ncccc2C1=O	-20.2%[11.4 µM]	6.4%[11.4 µM]	10.3µM*	16.4µM*	14.9%	.
CCOc1ccccc1N(C)C(=O)CCS(=O)(=O)c1ccc2c(c1)NC(=O)C(C)S2 (stereo unspecified)	70.8µM*	-4.1%	-17.5%	-0.2%	7.1%	1.5%
COC(=O)c1ccc(C(=O)N2CCCC(CNC(=O)c3ccc(F)cc3)C2)cc1 (stereo unspecified)	21.5%[57.1 µM]	5.1%[57.1 µM]	16.2%	-1.0%	-8.6%	-4.3%
CCOc1ccccc1CNc1nc2nc(C)c(CC(=O)OC)c(=O)n2[nH]1	14.6%	0.2%	10.6%	7.9%	13.0%	.
COc1cccc(C(Nc2ccccn2)c2oc(CO)cc(=O)c2O)c1 (stereo unspecified)	70.8µM*	-2.1%	0.8%	0.2%	-1.8%	-1.8%
Cc1ccc(C(=O)Nc2nnc(S(=O)(=O)N(C)Cc3ccco3)s2)cc1	44.7%	17.4%	?	-4.6%	48.7%	.
CN(C)/[N+]([O-])=N\Oc1cc(OC(=O)c2ccc(N)cc2)c([N+](=O)[O-])cc1[N+](=O)[O-]	-33.2%	-15.9%	.	.	.	.
CN(C)c1ccc(C(=O)NCc2ccc3c(c2)CCN3C(=O)c2ccccc2)cc1	-2.8%[57.1 µM]	-8.9%[57.1 µM]	.	0.2%	0.0%	.
COc1ccc(/C=C/c2c([N+](=O)[O-])c(=O)n(C)c(=O)n2C)c(OC)c1	-5.7%[57.1 µM]	-10.5%[57.1 µM]	-14.8%	4.4%	-0.1%	-0.4%
COc1ccccc1CN(C)CC(=O)Nc1ccccc1-c1ccccc1	-7.2%[57.1 µM]	-14.3%	23.1µM*	?	3.0%	-1.1%
Cc1cc(C(=O)NNC(=O)/C=C/c2ccco2)c(C)o1	2.82µM*	3.9%	14.1%	-13.1%	0.3%	1.7%
O=C(COC(=O)c1ccc([N+](=O)[O-])o1)NC1CCCCC1	15.8µM*	-8.5%	-6.0%	-6.8%	11.6%	.
CC1=C(C(=O)OCc2ccc3c(c2)OCO3)C(c2ccc(O)c([N+](=O)[O-])c2)NC(=O)N1 (stereo unspecified)	6.8%[57.1 µM]	6.0%[57.1 µM]	?	-9.0%	4.8%	4.7%

From PubChem
